# Only some compounds are listed: those with a hit (about 10% of all), similar ones and a draw of the others.
# HEK293 tox = Cytotoxic Profiling in HEK 293 Cell Line of Diverse Libraries Using Quantitative High-Throughput Screening; HEK 293 viability, ATP luminescence (CellTiter-Glo), 48-72 h; Potency, µM (doses to about 115 µM), for the others: at the top dose activity change, negative = cytotoxicity, most hits filed as inhibitors; 6.6% of 94,000 active; AID 1345083, 2018; further: potency means the concentration at half of the fitted maximal effect; on the % scale 0 is the no-effect control and ±100 the full control effect; nearly all actives have a fitted effect of over 60% in size
#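 HEK 293 cells seeded at 250 cells/well were exposed to compound for 48 or 72 hr at 37 degree Celsius. Viability taken as ATP content by CellTiter-Glo luminescence.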
# GPT2 inhibitor = Primary qHTS assay for inhibitors of Glutamate pyruvate transaminase 2 (GPT2) | 0.25% of 100,000 active | Alanine aminotransferase 2 (Homo sapiens), Q8TD30 | Potency, µM (series often up to 57.7 µM), for inactives: at the highest dose activity change, negative = inhibition, actives largely listed as inhibitors | AID 1671188, 2021 | Recombinant GPT2, coupled pyruvate oxidase/HRP Amplex Red fluorescence; further: potency means the concentration at half of the fitted maximal effect; on the % scale 0 is the no-effect control and ±100 the full control effect; nearly all actives have a fitted effect of over 60% in size
#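 Inhibition is scored from Amplex Red fluorescence generated when pyruvate oxidase and HRP act on pyruvate released by GPT2. Reactions contain 10ng/uL enzyme, 250uM a-KG and 2mM L-alanine and run 30 min at room temperature.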
# hNpr1 antagonist = Natriuretic polypeptide receptor (hNpr1) antagonism - Primary qHTS; Atrial natriuretic peptide receptor 1 (Homo sapiens), P16066; HEK293 hNpr1 GloSensor cGMP, ANP-stimulated luminescence; Potency, µM (highest dose often 46.3 µM), for inactives: at the highest dose activity change, negative = inhibition, usual class: inhibitors; 1.6% of 76,000 active; AID 1347048, 2019; calls by dose curve; further: potency means the concentration at half of the fitted maximal effect; on the % scale 0 is the no-effect control and ±100 the full control effect; nearly all actives have a fitted effect of over 60% in size
#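 HEK293 cells stably expressing human Npr1 and cGMP GloSensor pGS-40F, loaded 2 h with 2% GloSensor reagent, given compound 30 min at room temperature. Luminescence read before and 20 min after 0.1 nM hNppA.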
# FLuc inh = Firefly luciferase inhibition profiling of diverse chemical library using quantitative high-throughput screening; Luciferin 4-monooxygenase (Photinus pyralis), P08659; purified P. pyralis luciferase, luminescence, biochemical; Potency, µM (doses to about 115 µM), most hits filed as inhibitors; 2.5% of 76,000 active; AID 1347043, 2019; further: potency means the concentration at half of the fitted maximal effect; on the % scale 0 is the no-effect control and ±100 the full control effect; nearly all actives have a fitted effect of over 65% in size
# Target sequence (P08659 whole entry, looked up): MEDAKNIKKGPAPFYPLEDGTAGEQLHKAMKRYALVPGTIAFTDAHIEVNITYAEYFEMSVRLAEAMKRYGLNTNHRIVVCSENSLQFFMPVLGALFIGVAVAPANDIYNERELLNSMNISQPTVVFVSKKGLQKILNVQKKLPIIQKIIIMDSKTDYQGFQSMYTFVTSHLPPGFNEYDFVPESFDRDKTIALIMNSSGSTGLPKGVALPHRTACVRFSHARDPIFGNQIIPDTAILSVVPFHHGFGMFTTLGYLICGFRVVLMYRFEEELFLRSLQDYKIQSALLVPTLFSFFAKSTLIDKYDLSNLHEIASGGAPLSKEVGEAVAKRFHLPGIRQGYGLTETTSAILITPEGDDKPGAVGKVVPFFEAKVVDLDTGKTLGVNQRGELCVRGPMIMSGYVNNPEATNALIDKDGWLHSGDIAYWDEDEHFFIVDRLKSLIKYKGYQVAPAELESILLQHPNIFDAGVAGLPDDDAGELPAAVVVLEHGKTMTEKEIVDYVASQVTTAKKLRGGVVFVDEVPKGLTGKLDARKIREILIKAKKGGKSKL
#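 Purified P. pyralis luciferase (10nM final) in 50mM Tris acetate pH 7.5, 10mM Mg acetate, 0.01% Tween-20, 0.05% BSA with 10uM D-luciferin and 10uM ATP. Compounds titrated qHTS. Luminescence imaged on CCD.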
# NIH3T3 tox = Cytotoxic Profiling in NIH 3T3 Cell Line of Diverse Libraries Using Quantitative High-Throughput Screening. NIH 3T3 viability, CellTiter-Glo ATP luminescence, 48-72 h. Potency, µM (doses to about 96.7 µM), for the others: at the highest dose activity change, negative = cytotoxicity, most hits filed as inhibitors. 4.3% of 94,000 active. AID 1345082, 2018; further: potency means the concentration at half of the fitted maximal effect; on the % scale 0 is the no-effect control and ±100 the full control effect; nearly all actives have a fitted effect of over 55% in size
#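 Mouse fibroblast NIH 3T3 cells, 400 per well, received compound via pintool and were incubated for 48 or 72 hr prior to CellTiter-Glo ATP luminescence measurement.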
# Npr1 antag conf = Natriuretic polypeptide receptor (hNpr1) antagonism - Confirmation. shares compounds with hNpr1 antagonist. HEK293 hNpr1 cGMP GloSensor luminescence, ANP-stimulated. AID 1347044, 2019. 76% of 1,400 active. Potency, µM (doses to about 57.6 µM), for inactives: top-dose activity change, negative = inhibition, actives largely listed as inhibitors; calls by dose curve; further: potency means the concentration at half of the fitted maximal effect; nearly all actives have a fitted effect of over 70% in size
# NPR2 antag = Natriuretic polypeptide receptor (hNpr2) antagonism - Subtype selectivity assay; shares compounds with hNpr1 antagonist; 67% of 1,400 active; Potency, µM (series often up to 57.6 µM), without a hit: at the highest dose activity change, negative = inhibition, hits mostly inhibitors; HEK293 hNpr2 GloSensor cGMP luminescence, CNP-stimulated; calls by dose curve; further: potency means the concentration at half of the fitted maximal effect; nearly all actives have a fitted effect of over 70% in size
# FLuc counter = Natriuretic polypeptide receptor (hNpr1) antagonism - Confirmation firefly luciferase (FLuc) inhibition counterscreen; 0.7% of 1,400 active; purified FLuc enzyme, luminescence, Km substrate; Potency, µM (top dose mostly 57.6 µM), without a hit: at the highest dose activity change, negative = inhibition, most hits filed as inhibitors; shares compounds with hNpr1 antagonist; further: potency means the concentration at half of the fitted maximal effect; 0% is about no effect
# GloSensor cGMP = Natriuretic polypeptide receptor (hNpr1) antagonism - Counterscreen GloSensor control cell line; 69% of 1,400 active; HEK293 GloSensor cGMP, SNP-stimulated, luminescence; shares compounds with hNpr1 antagonist; AID 1347051, 2019; Potency, µM (titrated, usually from 57.6 µM), without a hit: at the highest dose activity change, negative = inhibition, hits mostly inhibitors; calls by dose curve; further: potency means the concentration at half of the fitted maximal effect; on the % scale 0 is the no-effect control and ±100 the full control effect; nearly all actives have a fitted effect of over 70% in size
# GPT2 conf = Confirmatory qHTS assay for inhibitors of Glutamate pyruvate transaminase 2 (GPT2). shares compounds with GPT2 inhibitor. GPT2 enzyme, coupled Amplex Red pyruvate fluorescence. Potency, µM, most hits filed as inhibitors. 90% of 95 active. AID 1671187, 2021
# * marks the source's active call; other numbers are inactive results; i = inactive; ? = inconclusive; / = not tested or not shown; ! = repeats disagree; [ ] = remark or other dose. Unless noted, the call rests on the fitted dose curve; in most records, active means well fitted curve in the direction sought with a large enough effect; inconclusive means small, poorly fitted or top-dose-only effect, or another doubt; inactive means no such curve, though single readings can be large; an effect the other way counts as inactive or inconclusive.
SMILES,HEK293 tox,GPT2 inhibitor,hNpr1 antagonist,FLuc inh,NIH3T3 tox,Npr1 antag conf,NPR2 antag,FLuc counter,GloSensor cGMP,others
COc1cccc(-c2noc(CC3CCN(C(=O)CCCc4ccccc4)CC3)n2)c1,?,i,?,i,?,?,?,-0.4%,30.6µM*,
COc1ccc(OC)c(CN2CCNc3cnc(Nc4cccnc4)cc3C2)c1,?,?,-14.4%[70.6 µM],i,?,/,/,/,/,GPT2 conf=5.59*
CC(=O)NC1(C)CCN(Cc2cccc(Nc3ccccc3)c2)C1 (stereo unspecified),?,-19.0%[88.5 µM],-6.9%[70.6 µM],i,?,/,/,/,/,
O=C(c1cccs1)N1CCC2(CC1)CC(Cc1ccc(F)cc1)CCO2 (stereo unspecified),?,-15.7%,11.2µM*,i,?,27.3µM*,27.3µM*,-2.1%,27.3µM*,
COc1ccc(-c2cc(N3CCCN(C(=O)c4cccc(Br)c4)CC3)n[nH]2)cc1,?,-0.2%,?,i,?,?,13.7µM*,-8.6%,-21.5%,
CC1(COc2cccnc2)COc2ccc(C(=O)NCc3ccc4c(c3)OCO4)cc2N1 (stereo unspecified),?,-10.2%[88.5 µM],25.1µM*,i,?,31.4µM*,31.4µM*,0.5%[86.2 µM],22.2µM*,
COc1cccc(CN2CCNc3cnc(Nc4ccccc4)cc3C2)c1,89.1µM*,?,?,i,?,/,/,/,/,GPT2 conf=4.98*
CC(C)CNC(=O)C1COC2(CCC(C)CC2)N1C(=O)c1cccc([N+](=O)[O-])c1 (stereo unspecified),-8.0%,i,-1.7%,i,?,/,/,/,/,
CN(C(=O)c1ccc2c(c1)NC(C)(COc1cccnc1)CO2)c1ccccc1 (stereo unspecified),?,-20.1%[88.5 µM],3.16µM*,i,-36.9%[138 µM],3.53µM*,4.98µM*,-3.3%[86.2 µM],3.14µM*,
N#Cc1cccc(C(=O)N2CCC(N3C(=O)[C@H]4CN(Cc5ccccc5)C[C@H]4C3=O)CC2)c1,?,i,/,/,?,/,/,/,/,
Cc1ccccc1C(=O)N1CCN(c2ccc3nnc(C)n3n2)CC1,-6.2%[172 µM],/,/,/,-28.7%[138 µM],/,/,/,/,
Cn1cc(CN2CCNc3cnc(Nc4ccccc4)cc3C2)cn1,/,/,/,/,/,/,/,/,/,GPT2 conf=2.8*
O=C1Nc2ccccc2O[C@H]2C[C@@H]1N(Cc1ccccc1Cl)C2,?,1.3%[88.5 µM],-24.3%[70.6 µM],i,?,/,/,/,/,
CC(C)(C)c1ccc(-c2cc(C[C@H]3CNCC[C@H]3CC(=O)Nc3ccccc3)no2)cc1,?,-8.1%[88.5 µM],-10.5%[70.6 µM],i,?,/,/,/,/,
COc1ccc(Nc2cc(C(=O)NCc3cccnc3)c3c(c2)ncn3C)cc1,/,/,/,/,/,/,/,/,/,GPT2 conf=3.14*
O=C(C1CCCN([S+](=O)([O-])c2cccs2)C1)N1CCC(N2Cc3cccn3C2=O)CC1 (stereo unspecified),?,-9.0%,/,/,?,/,/,/,/,
COc1ccccc1CN1CCNc2cnc(Nc3ccccc3)cc2C1,89.1µM*,?,-0.9%[70.6 µM],i,?,/,/,/,/,GPT2 conf=4.44*
O=C(NCc1ccccn1)C1CN(C2CCCC2)C(=O)N1 (stereo unspecified),i,i,/,/,-1.9%[138 µM],/,/,/,/,
O=C(Cc1ccccc1)Nc1cc(-c2ccncc2)nn1-c1ccccc1,?,i,/,/,-29.0%,/,/,/,/,
Cc1nnc(CN2CCOc3c(O)cc(-c4ccccc4C)cc3C2)s1,?,i,-1.2%,i,?,/,/,/,/,
O=C(NC1CCCC1)C1CCN(c2nccc(Nc3ccccc3F)n2)CC1,?,i,/,/,?,/,/,/,/,
COCC(=O)N1CCCC(c2nn(-c3ccc(OC)cc3)c(=O)[nH]2)C1 (stereo unspecified),-27.8%[172 µM],3.2%[88.5 µM],21.0%[70.6 µM],i,-26.4%[138 µM],/,/,/,/,
CC1(COc2cccnc2)COc2ccc(C(=O)NCc3ccc(F)cc3)cc2N1 (stereo unspecified),56.2µM*,-13.8%[88.5 µM],35.5µM*,i,?,31.4µM*,31.4µM*,2.5%[86.2 µM],25µM*,
c1ccc(CN2CCNc3cc(Nc4ccc(N5CCOCC5)cc4)ncc3C2)cc1,89.1µM*,?,-11.2%[70.6 µM],i,?,/,/,/,/,GPT2 conf=4.44*
CCc1noc(CC2CCOC3(CCN(S(=O)(=O)c4cccc(Cl)c4)CC3)C2)n1 (stereo unspecified),?,i,10µM*,i,?,21.7µM*,?,-2.0%,21.7µM*,
C[S+](=O)([O-])N1CCC(c2nnc3n2C(C(=O)NCc2cccc(Cl)c2)CC3)CC1 (stereo unspecified),i,4.0%,/,/,-8.2%,/,/,/,/,
O=C(c1ccc(F)cc1)N1CCC(Cc2nc(-c3ccccc3)no2)CC1,?,3.7%,5.01µM*,i,?,4.85µM*,6.11µM*,0.2%,5.44µM*,
O=C(Cn1c(=O)oc2ccccc21)NCC1Cn2cccc2C(=O)N1Cc1cccnc1 (stereo unspecified),-8.5%,-15.0%,-18.5%,i,-2.9%,/,/,/,/,
CCOc1cc(=O)n2c(c1C(=O)Nc1ccc(OC)c(OC)c1)CCCC2,3.6%,-9.3%,0.4%,i,i,/,/,/,/,
N#Cc1cccnc1N1CCC(CO)(Cc2ccccc2C(F)(F)F)CC1,?,1.4%,?,i,?,21.7µM*,17.2µM*,-1.7%,-18.0%,

# Bioassay records deposited in PubChem BioAssay by National Center for Advancing Translational Sciences (NCATS).
